The values below come from PubChem BioAssay AID430 (Sanford-Burnham Center for Chemical Genomics, 2006).

In all, about 63,000 compounds went through this assay and about 1,100 (1.7%) were called active. The sample holds actives, similar compounds and a random draw of the others, so the mix is not that of the screen. Results with a measured potency or affinity are listed apart. Unmarked numbers belong to inactive results. Cut-off read from the data, not from the text of the source: active = cytotoxicity above about 50%; inactive = the rest.

This experiment in a line: HPDE-C7 pancreatic duct cell viability loss – fluorescence, HTS (AID 430).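 Note: cells exposed to compound for 48 hours before viability readout; 0% = vehicle and 100% = reference cytotoxic drug.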 The note with it: HPDE-C7 pancreatic duct cells viability, at 10 µM, hits give high values.
Regarding `Cc1ccc(S(=O)(=O)N(C)c2nonc2C)cc1`, the cytotoxicity was 9.7%.

As for `Cc1ccc(S(=O)(=O)Nc2cccc(-c3cn4ccsc4n3)c2)cc1`, the cytotoxicity is 52.4% (active).

As to `C1CCN(c2nc(N3CCCCC3)nc(N3CCNCC3)n2)CC1`, the cytotoxicity is 2.9%.

As to `CCCCOc1ccc(C(=O)NC)cc1`, the cytotoxicity was -5.6%.

For `Cc1cc(Nc2nc3c(c(=O)n(C)c(=O)n3C)n2C)n(-c2ccccc2)n1`, the cytotoxicity is -9%.

As to `Clc1ccc(-n2ncc3c(NCc4ccco4)ncnc32)cc1`, the cytotoxicity was 17.4%.

In the case of `COC(=O)c1ccc(C(=O)OC)c(NC(=O)c2cnc3n(c2=O)CCS3)c1`, the cytotoxicity is -7.2%.

Take `Cc1ccc(C)c(C(=O)CSc2n[nH]c(C(C)C)n2)c1`: the cytotoxicity is -7.1%.

Regarding `OCCN1CCN(C(c2cccs2)c2ccc3cccnc3c2O)CC1` (centres undefined), the cytotoxicity is 79.3% (active).

In the case of `CN(CCNC(=O)Cn1c(=O)sc2ccccc21)Cc1ccccc1`, the cytotoxicity is 10.4%.

As for `CCOc1ccccc1Nc1nnc(SCc2ccc(C(=O)OC)o2)s1`, the cytotoxicity was 58% (active).

Regarding `CN1CCN(c2ncnc3c2sc2nc(N4CCCC4)c4c(c23)CC(C)(C)OC4)CC1`, the cytotoxicity was -7.2%.

For the compound `O=C(c1cc2ccccc2cc1OCC(O)CN1CCCCC1)N1CCCCC1` (centres undefined), the cytotoxicity is -0.7%.

For `Cc1ccc(OCCn2nc3ccccc3n2)c(C)c1`, the cytotoxicity is -1.3%.

Turning to `COc1ccccc1C(=O)N1CCN(C(=O)COc2cccc(C)c2)CC1`, the cytotoxicity was -7.6%.

In the case of `Cc1ccc(Cl)cc1NC(=O)Cn1cccc1`, the cytotoxicity is -2.6%.

With `Cc1[nH]nc2c1C(Cc1ccccc1)C(C#N)=C(N)O2` (centres undefined), the cytotoxicity is -12.3%.

For the compound `CCN(CC)S(=O)(=O)c1ccc(F)cc1`, the cytotoxicity is -8.3%.

For the compound `CN1CCN(CC(=O)N(Cc2c(C#N)c3ccccc3n2C)c2ccccc2)CC1`, the cytotoxicity was 2.3%.

As to `c1ccc2[nH]c(CN3CCN(c4ncnc5c4oc4ccccc45)CC3)nc2c1`, the cytotoxicity was -2.8%.

Turning to `CCOC(=O)c1cn2c3c(c(F)c(F)c(F)c3c1=O)SC(N1CCCC1)=N2`, the cytotoxicity was 62.5% (active).

Turning to `Cc1nn(C)c(C)c1S(=O)(=O)NC1CCCc2ccccc21` (centres undefined), the cytotoxicity was -10%.

As for `OCCOCCN1CCN(C(c2ccccc2)c2ccc(Cl)cc2)CC1` (centres undefined), the cytotoxicity is 50.4% (active).

Take `COc1ccc(-c2cc(C(F)(F)F)nc(SCCC(=O)NCc3ccco3)n2)cc1`: the cytotoxicity is -3.2%.

As to `CC(=O)Nc1ccc(C(=O)Nc2ccc(S(=O)(=O)NCC3CCCO3)cc2)cc1` (centres undefined), the cytotoxicity is -3.3%.

On to `COc1ccc(-c2cc(C(=O)Nc3cc(C)n(Cc4ccc(Cl)cc4)n3)no2)cc1OC`, for which the cytotoxicity is 6.9%.

With `Cc1cccc2cc(C#N)c(SCC(=O)N3CCC(C)CC3)nc12`, the cytotoxicity was 8.5%.

Take `Cc1cc2c(c(=O)n1CCN(C)C)C(c1ccc(Br)cc1)C(C#N)=C(N)O2` (centres undefined): the cytotoxicity is 73.4% (active).

On to `O=C(CCN1CCN(c2ccccc2F)CC1)Nc1ccccc1F`, for which the cytotoxicity is -8.5%.

For the compound `CC1=CC(c2ccccc2)n2nc(N3C(=O)c4ccccc4C3=O)nc2N1` (centres undefined), the cytotoxicity is -0.7%.

Turning to `CSc1cccc(NC(=O)CN(C2CCCCC2)S(C)(=O)=O)c1`, the cytotoxicity is -17.9%.

For `CCOC(=O)N1CCN(c2cc(NCCC(=O)O)c3c4c(onc24)-c2ccccc2C3=O)CC1`, the cytotoxicity was 58.8% (active).

Turning to `O=C(NC1CCN(C(=O)Nc2ccccc2)CC1)C1CCCCC1`, the cytotoxicity was -8.9%.

As for `CN1CCN(c2ccccc2NC(=O)Cc2cn(C)c3ccccc23)CC1`, the cytotoxicity was -5.4%.

`CC(=O)NC(Cc1c[nH]c2ccccc12)C(=O)N1CCc2ccccc2C1` (centres undefined): the cytotoxicity was 4.8%.

Regarding `CCn1c(=O)cc(OCC(=O)NCc2ccco2)c2ccccc21`, the cytotoxicity is 5.8%.

For the compound `COc1cccc(C2C3=C(N=C4SCC(=O)N42)c2ccccc2CC3)c1OC` (centres undefined), the cytotoxicity is -2.4%.

In the case of `O=C(Nc1ccccc1N1CCN(C(=O)c2ccccc2)CC1)c1cc2ccccc2o1`, the cytotoxicity was -8.3%.

For the compound `COc1ccccc1-c1nc(-c2cccc(C)c2)no1`, the cytotoxicity was 9.9%.

Consider `COc1ccc(C(C)=O)cc1COC(=O)c1cc(C)oc1C`, for which the cytotoxicity is 2.5%.

As for `Cc1[nH]c(=O)[nH]c(=O)c1S(=O)(=O)N1CCCC(C(=O)NCCc2ccc(Cl)cc2)C1` (centres undefined), the cytotoxicity is -9.4%.

For the compound `CC(C)(C)NS(=O)(=O)c1ccc2nc(NC(=O)Cc3cccs3)sc2c1`, the cytotoxicity is 68.7% (active).

Turning to `CSc1nc(N)nc(SCC(=O)c2ccc(C)cc2)c1C#N`, the cytotoxicity is 3.8%.

For the compound `O=S(=O)(N1CCCCC1)N1CCN(S(=O)(=O)N2CCCCC2)CC1`, the cytotoxicity was 0.2%.

As to `CN(C)CCN1C(=O)C(O)=C(C(=O)c2ccco2)C1c1ccccc1F` (centres undefined), the cytotoxicity was -4.8%.

For the compound `Cc1cc(C)cc(N2CCCn3c2nc2c3c(=O)n(CC(=O)OCc3ccccc3)c(=O)n2C)c1`, the cytotoxicity is 26.4%.

As for `C(=C\c1ccccc1)/CSc1nnc(-c2ccccn2)n1Cc1ccco1`, the cytotoxicity is 33.9%.

Consider `CC[C@]1(O)CC2CN(CCc3c([nH]c4ccccc34)[C@@](C(=O)OC)(c3cc4c(cc3OC)N(C=O)[C@H]3[C@@](O)(C(=O)OC)[C@H](OC(C)=O)[C@]5(CC)C=CCN6CC[C@]43[C@@H]65)C2)C1` (some centres undefined), for which the cytotoxicity is 66.3% (active).

On to `COc1ccc(NC(=O)CS(=O)CC(=O)Nc2cc(Cl)ccc2OC)cc1` (centres undefined), for which the cytotoxicity was -12.2%.

`CCOc1cc(NC(=O)c2ccco2)c(OCC)cc1NC(=O)Cc1cccc(OC)c1`: the cytotoxicity is -10.3%.

As for `COc1cccc(-c2nc(=S)c3c(n2Cc2ccco2)CCCC3)c1`, the cytotoxicity was -22.8%.

For `Cc1ccccc1S(=O)(=O)Cc1ccc(C(=O)N2CCN(C3CCCCC3)CC2)o1`, the cytotoxicity was -7%.

For the compound `CN(C)CCNc1ncnc2c1cnn2-c1ccc(Cl)cc1`, the cytotoxicity was 19.4%.

As to `CCOC(=O)N1CCN(C(=O)CCn2c(=S)[nH]c3cc(OCC)c(OCC)cc3c2=O)CC1`, the cytotoxicity is 1.3%.

As for `Cc1nn(CC(=O)NCc2ccccc2)c(=O)c2ccccc12`, the cytotoxicity was -4.9%.

`COc1ccc(S(=O)(=O)n2nc(OC(=O)c3ccc(C)cc3)cc2N)cc1`: the cytotoxicity is -9.2%.

Turning to `CN(Cc1ccccc1)Cc1nc2c(c(=O)n(C)c(=O)n2C)n1Cc1ccc(F)cc1`, the cytotoxicity was -29.4%.

As for `COc1ccccc1NC(=O)c1cc(S(=O)(=O)N2CCC3(CC2)OCCO3)ccc1F`, the cytotoxicity was 4.8%.

On to `CCSc1nnc(NC(=O)CSc2nnc(Cc3cccn3C)n2-c2ccc(C)cc2)s1`, for which the cytotoxicity is 39.6%.

With `COc1ccc(C/C(O)=C(\C#N)c2nc3ccccc3s2)cc1`, the cytotoxicity was 46.3%.

Turning to `Cc1cccc(CN2CCN(C(c3ccccc3)c3ccc(Cl)cc3)CC2)c1` (centres undefined), the cytotoxicity is 95.1% (active).

In the case of `O=C(NCCc1c[nH]c2ccccc12)c1ccc(S(=O)(=O)NCc2ccco2)cc1`, the cytotoxicity was 51.9% (active).

Regarding `Cc1cc(NC(c2cccnc2)c2c(C)[nH]c3ccccc23)no1` (centres undefined), the cytotoxicity was 5.2%.

For `Cc1nn(C)cc1C1C2=C(CC(C)(C)CC2=O)OC2=C1C(=O)CC(C)(C)C2`, the cytotoxicity was -12.3%.

On to `O=C(NC1CCCc2ccccc21)C1CCCO1` (centres undefined), for which the cytotoxicity is 2%.

For `CC(=O)[C@@H]1[C@@H]2C(=O)N(Cc3ccccc3)C(=O)[C@@H]2C2c3ccccc3C=CN21` (some centres undefined), the cytotoxicity is 3.9%.

As to `O=C1CC(c2ccncc2)c2cc3c(cc2N1)OCCO3` (centres undefined), the cytotoxicity was -10.2%.

Regarding `Oc1cccc2ccc(Nc3ccccn3)nc12`, the cytotoxicity was 119% (active).

Regarding `CCOC(=O)c1c(C2COc3ccccc3O2)csc1N` (centres undefined), the cytotoxicity was -2.8%.

`N#CC1=C(N)n2c(s/c(=C\c3ccco3)c2=O)=C(C#N)C1c1ccco1` (centres undefined): the cytotoxicity is 12.3%.

With `Cc1ccc(NS(=O)(=O)c2cccc(C(=O)Nc3cc(C)on3)c2)cc1`, the cytotoxicity was -4.8%.

With `Cc1cnc(-c2nnc(N(C)C(=O)C3CCCO3)s2)cn1` (centres undefined), the cytotoxicity is -5.4%.

`O=C(O)c1ccc(S(=O)(=O)c2ccc3c(c2)C(=O)N(CC2CCCO2)C3=O)cc1` (centres undefined): the cytotoxicity was -5.6%.

`CCN1CCN(Cc2cc(=O)oc3cc(C)cc(C)c23)CC1`: the cytotoxicity is 2.1%.

`CN(C)/C=C1\N=C(c2ccc3c(c2)OCO3)OC1=O`: the cytotoxicity was -1.7%.

Take `Cc1cc(NC(c2cccnc2)c2ccc3cccnc3c2O)no1` (centres undefined): the cytotoxicity was 9%.

With `CCOc1ccc(Nc2cc(C)nc(-n3nc(C)cc3C)n2)cc1`, the cytotoxicity is 49.1%.

For `CCOc1ccc(-c2cc(C(=O)N3CCN(c4ccccn4)CC3)c3ccccc3n2)cc1`, the cytotoxicity is 56.9% (active).

Turning to `CSc1nsc(SCc2ccc(F)cc2)n1`, the cytotoxicity is -4.1%.

`OCCN(CC(O)Cn1ccc2ccccc21)CC(O)Cn1ccc2ccccc21` (centres undefined): the cytotoxicity is -4.1%.

On to `Clc1ccc(C2=Nn3c(nnc3-c3n[nH]c4c3CCC4)SC2)cc1Cl`, for which the cytotoxicity was 76.8% (active).

Take `CC(C)C1N(S(=O)(=O)c2ccccc2)CCN1S(=O)(=O)c1ccccc1`: the cytotoxicity is 2%.

Consider `CC1=CC(C)(C)Nc2ccc(C)cc21`, for which the cytotoxicity is -10.9%.

On to `CC(C)OC(=O)c1c(NC(=O)c2cccs2)sc2c1CCCC2`, for which the cytotoxicity was 9.8%.

As for `CCOCCCN(Cc1cc2cc(C)cc(C)c2[nH]c1=O)C(=O)N(CC)CC`, the cytotoxicity is -8.9%.

Consider `CCCn1cc(S(=O)(=O)CC(=O)Nc2ccc(OCC)cc2)c2ccccc21`, for which the cytotoxicity is -9.9%.

Turning to `COc1ccccc1-c1nnc2sc(-c3ccc(N(C)C)cc3)nn12`, the cytotoxicity is 44.4%.

As for `COCCOC(=O)c1[nH]c2c(c1C)C(=O)C(C(=O)OC)C(C)C2` (centres undefined), the cytotoxicity is -7.3%.

On to `CCn1cc(SCC(=O)NCc2ccc3c(c2)OCO3)c2ccccc21`, for which the cytotoxicity is 4.6%.

On to `CC1(C)CC(=O)C2=C(C1)NC(Nc1nc3ccccc3o1)=NC21CCCC1`, for which the cytotoxicity was -16.5%.

For the compound `O=C(Nc1ccc(C(F)(F)F)cc1Cl)c1ccc(Cn2cc(Br)cn2)o1`, the cytotoxicity was 63.2% (active).

With `CCOC(=O)CC(=O)CSC1=C(C#N)C(c2ccccc2OC)CC(=O)N1` (centres undefined), the cytotoxicity was 43.6%.

In the case of `CC1CCCCN1C(=O)CSc1nc2cc3c(cc2c(=O)n1Cc1ccc2c(c1)OCO2)OCO3` (centres undefined), the cytotoxicity is 0.1%.

Take `O=C1CCC(=O)N1CC(=O)N1c2ccccc2Sc2ccccc21`: the cytotoxicity was -7.4%.
